This note sets out measurements from ChEMBL document CHEMBL4513216, “Probing the Open Global Health Chemical Diversity Library for Multistage-Active Starting Points for Next-Generation Antimalarials” (ACS Infect Dis, 2020).

The whole screen tested about 69,000 compounds, of which about 8,600 (12%) showed an effect of 50% or more. The full list was thinned out, with strong results kept by preference.

The experiment relates to Plasmodium berghei. Description: Screen against P. berghei liver stage (PbLuc), transformed with Luciferase, at 10uM. The format is functional, HepG2. The conditions noted are these: tested at 10 uM.
For the compound `CNc1nc2cn(CCc3ccc(C)cc3)c(=O)c-2c[nH]1`, the INHIBITION is recorded as 3.52%. `CCc1nc(C)c(C(=O)NCCN2CCCC2)s1`: the INHIBITION was found to be -19.9%. On to `CN(Cc1cnccn1)c1cncc(Br)c1`, for which the INHIBITION is reported as 45.9%.

With `Cn1ccnc1C(=O)N1CCC2(CCN2CC2CC2)C1` (configuration not stated), the INHIBITION was 13.7%. The result for `COCCN1CC[C@H]2CN(Cc3ccc(C)s3)C[C@@H]2C1=O` reads -75%; that for `COc1ccc(C(=O)N2CCC(Oc3cccc(C)c3)(C(=O)O)CC2)o1`, 40.2%; that for `COCc1nn(CC2CC2)c2c1CN(Cc1ccco1)CC2`, 26%. As for `Cc1ccc(OCC2CCCN(c3cc(C(N)=O)ccn3)C2)cc1` (configuration not stated), the INHIBITION is recorded as 26.5%. For the compound `CCCc1nc2c(c(C)c(C)n2Cc2ccccn2)c(N)c1CC`, the INHIBITION was 68.1%. The result for `c1ccc([C@@H]2CN(Cc3ccncc3)C[C@H]2c2cc[nH]n2)cc1` reads 27.2%. With `Cc1nccn1CCC1CCCCN1Cc1ccncc1` (configuration not stated), the INHIBITION stood at -57.8%. For `Cc1nc(C)n(CC(=O)N2CCc3ncc(Cl)cc3C2)n1`, the INHIBITION was 8.72%.

In the case of `CC(C)N1CCC(c2cccc(C(=O)N(C)C)n2)CC1`, the INHIBITION was determined as -7.66%.

`O=C(NC1CCCC1)O[C@H]1COCCN(c2nc3ccccc3s2)C1`: the INHIBITION is given as 85.1%. `CCCN1CCCC2(CCN(Cc3cncn3C3CCCCC3)C2)C1=O` (configuration not stated): the INHIBITION was -21.5%. For `CCCC(=O)N1CCC(c2cc3n(n2)[C@@H](C(F)(F)F)C[C@@H](C)N3)CC1`, the INHIBITION stood at 36.4%.

For `Cc1cc(N2CCc3c(ncn3C)C2)n2nc(C(F)(F)F)nc2n1`, the INHIBITION stood at 20%. With `CCN(Cc1cccc2c1OCO2)C(=O)NCc1ccccn1`, the INHIBITION is -27.8%. To `CCn1c(CN(C)Cc2cnc(C)s2)nc2c(F)cccc21` belongs 37.8%; to `CC(C)c1nccn1C1CCCN(C(=O)c2cc(C3CC3)on2)C1` (configuration not stated), 48.4%. The result for `O=C(CN1CCCC1Cn1cncn1)NCCOc1ccccc1` (configuration not stated) reads 36.1%; that for `CC(C)[C@@H]1CN(S(=O)(=O)Cc2ccccc2)C[C@H]1NS(=O)(=O)N(C)C`, 32.7%. To `COC(=O)c1cccn1C1CCN(Cc2ccccc2)CC1` belongs 56.1%.

As for `COc1ccc(C(=O)Nc2ccc3c(c2)C(=O)NC3)cc1Br`, the INHIBITION is on record as -64.3%. With `Cc1cc(C)nc(N2CCC(C(=O)O)(n3ccc(C(C)(C)C)n3)CC2)n1`, the INHIBITION is reported as 25.4%. `CC1CCC(NCCNC(=O)c2cccs2)CC1` (configuration not stated): the INHIBITION was 5.11%. `Cc1nnc2n1CCN(CC(=O)N1CCc3ccccc3C1)C2`: the INHIBITION amounted to 50.7%.

`CN1Cc2ccccc2CC2(CCN(C(=O)[C@H]3CCCO3)CC2)C1=O`: the INHIBITION is recorded as 59.3%.

In the case of `CC(Cn1cncn1)Nc1ccc(-c2nccn2C)nn1` (configuration not stated), the INHIBITION is on record as 9.91%.

Regarding `O=C(C1CCCCC1)N1CCC2(CC1)CNCc1ccccc12`, the INHIBITION worked out at 61.5%.

Consider `CC1CCc2n[nH]c(C(=O)NCCCc3ccccn3)c2C1` (configuration not stated), for which the INHIBITION was -41.8%. For the compound `O=S(=O)(Cc1c(F)cccc1Cl)Cc1nnnn1C1CC1`, the INHIBITION came to 25.8%.
